Source: the supplement of paper PMC12669032

system: Fusobacterium nucleatum subsp. animalis; experiment: growth AUC relative to DMSO control (median of replicates) (fraction); higher = more growth (less inhibition), active = hit call of the paper; details: 20 µM; 24 h
Procedure, shortened: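 Hourly OD600 readings over 24 h tracked anaerobic gut bacterial monocultures grown at 37 °C in mGAM from OD600 0.05 with 20 µM compound (1% DMSO). After the minimum OD was set to 0, area under the growth curve was normalised to the plate median of solvent-only wells, or to row and column medians on the industrial chemical plate. Values are medians of three biological replicates grown on separate days.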

Growth AUC, inactive:
O=C(O)Cc1c(Cl)ccc(Cl)c1Cl 0.928
COc1cc(OC)c(Cl)cc1N 1.14
O=S(Cc1ccc(Cl)cc1)c1ccc(Cl)cc1 (centres undefined) 0.94
Cc1cc(C)c(C2=C(O)C3(CCCC3)OC2=O)c(C)c1 0.947
CN(C)C(=O)c1cccnc1S(N)(=O)=O 1.02
CCCN(CCOc1c(Cl)cc(Cl)cc1Cl)C(N)=O 0.935
Cc1nn(C)c(OCC(=O)c2ccccc2)c1C(=O)c1ccc(Cl)cc1Cl 1.02
CC(C)(C)Nc1nc(N)nc(Cl)n1 1
COC(=O)c1c(Cl)nn(C)c1S(=O)(=O)NC(=O)Nc1nc(OC)cc(OC)n1 1.09
[S] 1.01
CCCCCCCCc1c(CC)nc2ncnn2c1N 1.04
Cn1cc(C(=O)Nc2ccccc2-c2cc(F)c(F)c(F)c2)c(C(F)F)n1 0.873
CCCOc1nc2ccc(I)cc2c(=O)n1CCC 0.973
CNc1nc(NC(C)C)nc(SC)n1 0.922
CC(C)(C)[C@@H](O)[C@@H](Cc1ccc(Cl)cc1)n1cncn1 (mixture of isomers) 0.975
Cc1ccc2c(c1)[C@H](Nc1nc(N)nc(C(C)F)n1)[C@@H](C)C2 (some centres undefined) 0.857
CCN(CC)c1nc(C)cc(=O)[nH]1 1.06
Clc1ccc(C(c2ccccc2Cl)C(Cl)Cl)cc1 (centres undefined) 1.01
CSc1nc(NC2CC2)nc(NC(C)(C)C)n1 1.06
CCc1cccc(C)c1N(C(=O)C(=O)O)[C@@H](C)C(=O)O 1.03
CCNc1nc(NC(C)(C)C)[nH]c(=O)n1 0.99
CC(C)N(C(=O)C(=O)O)c1ccccc1 1.09
Cc1nn(C)c(F)c1C(=O)Nc1ccccc1C(C)CC(C)C (centres undefined) 0.977
CC(C)c1cc(Oc2ccccc2)cc(C(C)C)c1NC(=S)NC(C)(C)C 0.911
CCCCOCCOC(=O)COc1ccc(Cl)cc1Cl 0.92
CCOC(=O)C(C)Oc1ccc(Oc2nc3ccc(Cl)cc3o2)cc1 (racemic) 0.929
C/C=C/C(=O)Oc1c(C(C)CCCCCC)cc([N+](=O)[O-])cc1[N+](=O)[O-] (mixture of isomers) 0.94
c1ccc2c(c1)Cc1ccccc1-2 1.03
CC(C)(C)C(O)/C(=C\c1ccc(Cl)cc1)n1cncn1 (centres undefined) 0.987
Oc1ccccc1 1.04
Cc1c(Br)c2ccc(F)cc2n1S(=O)(=O)c1ncn(S(=O)(=O)N(C)C)n1 1.08
NC(Cn1cncn1)C(=O)O (centres undefined) 0.94
CCCCC(CC)COC(=O)COc1ccc(Cl)cc1C (centres undefined) 0.989
c1ccc(CNc2ncnc3nc[nH]c23)cc1 0.943
CON=C(Cc1cccnc1)c1ccc(Cl)cc1Cl 1.03
COC(=O)Cc1cccc2ccccc12 0.996
CC1(C)C(=O)Oc2ccc(OS(C)(=O)=O)cc21 1.1
CN(C)c1ccc(N=NS(=O)(=O)[O-])cc1.[Na+] 1.01
CCOC(=O)Cn1c(=O)sc2cccc(Cl)c21 0.994
